A selection: hits, their analogues and other compounds. The true share with any hit is near 3.1%.
GDH-TPI inh: GDH-TPI coupling enzyme inhibitors, primary screen, artefact control for M. tuberculosis FBA inhibitor project, biochemical, absorbance, full deck | GDH-TPI coupled enzyme counterscreen, NADH absorbance | inhibition, % at 4.8 µM | actives 1.2% (n = 360,000); in the data active means inhibition above about 30%;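 further: 0% = DMSO wells and 100% = wells lacking the enzyme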
FBA Mtb inh: Mtb FBA enzyme inhibitors, primary screen, biochemical, fluorescence, strain H37Rv. Fructose-bisphosphate aldolase (Mycobacterium tuberculosis (strain ATCC 25618 / H37Rv)), …. purified M. tuberculosis FBA, fluorescence read-out. inhibition, % at 1 µM. actives 2.3% (n = 360,000). AID 588726, 2011; in the data active means inhibition above about 27%;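 further: 0% = vehicle and 100% = reference inhibitor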
Target sequence (P9WQA3 whole entry, looked up): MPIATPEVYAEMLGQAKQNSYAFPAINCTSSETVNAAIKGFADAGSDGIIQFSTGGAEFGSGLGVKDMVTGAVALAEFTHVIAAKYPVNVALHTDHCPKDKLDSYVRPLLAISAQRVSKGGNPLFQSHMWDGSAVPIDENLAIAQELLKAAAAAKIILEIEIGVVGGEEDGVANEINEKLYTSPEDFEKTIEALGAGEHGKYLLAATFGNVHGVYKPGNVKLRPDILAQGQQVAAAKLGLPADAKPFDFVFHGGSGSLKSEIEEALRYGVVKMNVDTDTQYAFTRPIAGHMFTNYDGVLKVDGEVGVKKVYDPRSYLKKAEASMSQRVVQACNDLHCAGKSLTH
FadD28 FP inh: inhibitors of FadD28 bisubstrate probe binding, primary screen, biochemical, fluorescence polarization, single point; inhibition, % at 12.5 µM; Mycobacterium tuberculosis FadD28 fatty-acid-AMP ligase; actives 0.22% (n = 360,000); AID 588549, 2011; in the data active means inhibition above about 8.5%, passing the limit was not always enough
Mtb BioA inh: M. tuberculosis BioA enzyme inhibitors, primary screen, biochemical, plate reader, single point, HTS; 7,8-diaminopelargonic acid synthase BioA (Mycobacterium tuberculosis); purified M. tuberculosis BioA enzyme; inhibition, % at 9.99 µM; actives 0.096% (n = 360,000); AID 602481, 2012; in the data active means inhibition above about 40%
3CLpro inhibitor: SARS-CoV 3CLpro protease inhibitors, primary screen, biochemical, quenched FRET; inhibition, % at 6 µM; Replicase polyprotein 1ab (Severe acute respiratory syndrome coronavirus), P0C6X7; actives 0.14% (n = 290,000); AID 1706, 2009; recombinant SARS-CoV 3CLpro, quenched FRET peptide cleavage; in the data active means inhibition above about 12%
An asterisk follows results filed as active; ? = inconclusive; · = not tested or not shown; + = active, no number.

SMILES	GDH-TPI inh	FBA Mtb inh	FadD28 FP inh	Mtb BioA inh	3CLpro inhibitor
C[C@@H]1CCCCO[C@H](CN(C)C(=O)Nc2ccc(C(F)(F)F)cc2)[C@@H](C)CN([C@@H](C)CO)C(=O)c2cc(NC(=O)Nc3ccccc3)ccc2O1	·	·	·	-1.2	·
CC(C)CC(c1nnnn1C(C)C)N1CCN(C(=O)c2ccco2)CC1 (stereo not given)	3.1	0.9	-1.9	0.0	·
CCOC(=O)c1cc2sccc2n1CC(=O)Nc1ccc(OC)cc1OC	5.3	-2.0	-2.6	5.2	0.0
C[C@@H]1CN([C@@H](C)CO)C(=O)c2cccc(NS(C)(=O)=O)c2O[C@@H]1CN(C)Cc1ccc2c(c1)OCO2	·	·	·	0.6	·
C/C(=N\NC(=O)c1ccc(N/N=C(\C)c2ccc(O)cc2)cc1)c1ccc(O)cc1	46.1*	2.3	-1.5	·	0.2
Cc1nc(C)c(C(=O)N/N=C/c2cn(C)c3ccccc23)s1	33.8*	-2.2	0.2	·	-2.0
CCC(CC)=NNC(=O)c1ccccc1OCc1ccc(F)cc1	-1.9	-0.4	-5.7	2.9	2.5
COc1ccc(N2C(=O)NC(=O)/C(=C/c3ccc([N+](=O)[O-])s3)C2=O)cc1	14.8	-1.3	35.0*	3.0	-4.4
Nc1nonc1-c1nc2ccccc2n1CC(=O)N/N=C/c1ccc(-c2ccccc2C(=O)O)o1	42.0*	2.0	-5.2	·	0.1
O=C(NCc1ccccc1)c1sc(=S)n2c1[nH]c(=O)c1ccccc12	-1.4	-3.1	40.8*	3.8	3.3
O=C(O)c1cc(-c2ccccc2)nc2nc(N3CCCCC3)sc12	·	·	·	·	5.5
C[C@H](CO)N1C[C@H](C)[C@@H](CN(C)Cc2cccc(F)c2)Oc2ncc(-c3cccc(F)c3)cc2C1=O	·	·	·	1.8	·
COc1ccc(S(=O)(=O)N(C)C[C@H]2Oc3c(NC(=O)c4cc(C)nn4C)cccc3C(=O)N([C@H](C)CO)C[C@@H]2C)cc1	·	·	·	-0.6	·
C[C@@H]1CCCCO[C@H](CN(C)C(=O)c2ccncc2)[C@H](C)CN([C@@H](C)CO)C(=O)c2cc(NS(=O)(=O)c3cn(C)cn3)ccc2O1	·	·	·	-1.2	·
CN(C)c1oc(-c2ccccc2)nc1C#N	18.2	+	-1.1	·	1.6
CS(=O)(=O)Nc1ccc2c(c1)[C@@H]1C[C@@H](CC(=O)NCc3ccc(Cl)cc3)O[C@@H](CO)[C@@H]1O2	·	·	·	0.0	·
COc1ccc(/C=N/Nc2ccccn2)cc1OC	33.0*	0.3	-1.4	2.9	-4.7
CC(Oc1ccc2oc(-c3ccccc3)c(C(=O)O)c2c1)C(=O)O (stereo not given)	6.3	+	-0.9	2.0	-0.3
CO[C@@H](CN(C)C(=O)c1ccccc1F)[C@@H](C)CN([C@@H](C)CO)S(=O)(=O)c1ccc(C)cc1	·	·	·	-0.9	·
C[C@@H]1CN([C@@H](C)CO)C(=O)c2cc(NC(=O)CCN3CCOCC3)ccc2O[C@H]1CN(C)Cc1ccncc1	·	·	·	-1.7	·
Cc1cc(S(=O)(=O)Nc2c(NC3CCCCC3)c3ccccc3oc2=O)ccc1F	5.9	4.6	?	0.5	-1.1
Cc1ccc(/C=C2\C(=O)NC(=O)N(CC3CCCO3)C2=O)s1 (stereo not given)	11.7	-0.7	-1.3	-1.0	-4.3
CC1(C)NC(=O)N(CC(O)COc2ccc(-c3ccc(C#N)cc3)cc2)C1=O (stereo not given)	-1.0	68.7*	0.0	-1.4	0.3
N#CCCCCn1ccc(NC(=O)c2ccc(Cl)cc2O)n1	32.0*	12.3	0.4	·	·
O=C(O)c1ccc(N/N=C/c2cn(Cc3ccccc3F)c3ccccc23)cc1	42.0*	11.1	12.6*	11.5	9.4
SMILES	GDH-TPI inh	FBA Mtb inh	FadD28 FP inh	Mtb BioA inh	3CLpro inhibitor
CCc1cc(=O)oc2c3c(cc(OCC(=O)NCCCn4ccnc4)c12)OC(C)(C)CC3	4.9	164.1*	-2.5	?	-2.7
CN(CC(=O)Nc1ccc(OC(F)(F)F)cc1)C(=O)Cn1c(=O)cnc2ccccc21	10.4	6.7	-1.4	-1.0	·
CCC1CCCCN1S(=O)(=O)c1ccc(C(=O)Nc2nnc(-c3cccs3)o2)cc1 (stereo not given)	67.6*	2.2	1.3	0.6	2.8
Oc1ccc(/C=N/N=C/c2ccc(O)cc2)cc1	31.2*	0.1	0.9	·	-1.9
CC(=O)c1c(C)[nH]c(C(=O)COC(=O)c2nccnc2N)c1C	10.2	157.3*	-3.3	-1.1	·
NS(=O)(=O)c1ccc(N2N=C(c3ccc(Br)cc3)CC2c2ccc(F)cc2)cc1 (stereo not given)	27.5	+	1.6	-1.7	2.6
Cc1ccc(N=Cc2c(O)n(C)c(=O)n(C)c2=O)cc1	35.4*	-1.8	-1.2	-0.5	-8.5
CCCc1[nH]n(-c2ccc([N+](=O)[O-])cc2)c(=O)c1C=NCCN1CCNCC1	·	·	·	·	5.2
COCC(=O)Nc1ccc2c(c1)C(=O)N(C)[C@H]1CC[C@@H](CC(=O)NCCc3ccncc3)O[C@H]1CO2	·	·	·	-1.7	·
COc1ccc(NC(=O)N(C)C[C@@H]2Oc3c(NC(=O)Nc4ccc5c(c4)OCO5)cccc3C(=O)N([C@@H](C)CO)C[C@@H]2C)cc1	·	·	·	2.0	·
Cc1nn(-c2ccccc2)c(C)c1/C=N/n1c(-c2ccccc2Br)n[nH]c1=S	-10.2	1.0	-1.4	·	5.9
COc1ccc(C2CC(c3ccccc3)=NN2c2ccc(S(N)(=O)=O)cc2)cc1OC (stereo not given)	18.2	+	1.5	·	6.4
CN(/N=C/c1ccccc1O)C(=S)c1ccccc1	32.2*	0.9	-1.0	1.0	3.8
CC[n+]1c(/C=C/N(C)c2ccccc2)oc2ccc(Cl)cc21	45.7*	-4.9	1.8	11.5	0.8
Cc1c(/C=N/NC(=O)C(NC(=O)c2ccc3c(c2)OCO3)C(C)C)c2ccccc2n1C (stereo not given)	37.9*	2.2	-0.8	·	1.9
CC(=O)OCC(=O)Nc1ccc(N=Nc2ccccc2)cc1	36.9*	-9.1	-3.1	·	7.6
O=C(NNC(=O)C1CCCCC1)c1ccco1	3.0	0.3	-4.2	·	4.9
COc1cc(NC(=O)/C=C/c2ccccc2)c(C(=O)O)cc1OC	44.4*	-6.9	-1.6	-0.4	4.8
O=[N+]([O-])c1ccc(N/N=C\c2cccnc2)nc1	-5.8	-3.5	-4.1	·	6.8
C[C@H](CO)N1C[C@H](C)[C@H](CN(C)Cc2ccccc2)OCCCC[C@H](C)Oc2ccc(NC(=O)Nc3ccccc3)cc2C1=O	·	·	·	1.0	·
Cc1cc(=O)oc2c(CN3CCOCC3)c(O)ccc12	37.5*	·	-0.9	8.8	·
Cc1ccc(N/N=C/c2c(C)c(C#N)c(=O)n(C)c2O)cc1C	31.9*	-3.0	-0.8	0.2	4.2
CCOP(=O)(OCC)c1nc(-c2ccccc2)oc1N1CCCCC1	1.4	+	-2.5	-3.1	-3.0
CCOc1ccccc1C1CC(c2cccs2)=NN1S(C)(=O)=O (stereo not given)	8.2	-0.8	-6.8	·	4.8
O=C(N/N=C/c1ccc(Br)s1)c1ccccc1[N+](=O)[O-]	37.7*	-3.1	-9.1	1.9	-2.3
CO[C@H]1CN(C)C(=O)c2ccc(NC(=O)c3cc(C)on3)cc2OC[C@@H](C)N(C(=O)C2CC2)C[C@@H]1C	·	·	·	0.2	·
COc1ccc(S(=O)(=O)N(C)C[C@@H]2Oc3c(NS(=O)(=O)c4ccc(Cl)cc4)cccc3C(=O)N([C@H](C)CO)C[C@H]2C)cc1	·	·	·	-5.4	·
O=C(N/N=C\c1ccc(Cl)s1)c1cccs1	32.7*	-1.9	-1.5	-0.5	1.6
CCN1C=C(C(=O)OC)C(c2cccc(OC)c2OC)C(C(=O)OC)=C1	0.9	172.3*	-2.3	·	-1.4

Screening data deposited in PubChem by several laboratories.
